These results are taken from PubChem BioAssay.

The structures appear in SMILES notation.

This assay can be described thus: small molecules captured by biotinylated probe aFSTL3 – biochemical, small-molecule microarray, fluorescence 635/667, stem cell growth factor project, primary screen (AID 1064).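 Further: measures binding of the biotinylated anti-FSTL3 antibody to printed compounds.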 The following applies: higher = more signal.
Turning to `CN1C(=O)C2C=CC(C(O)c3cc(C(F)(F)F)cc(C(F)(F)F)c3)N(N3CCCCC3)C2C1=O` (stereo not given), the composite z-score was determined as 0.104.

Take `CC(C)[C@@H](CO)NC(=O)[C@H]1[C@@H](c2ccccc2)N(c2ccccc2)O[C@@H]1C`: the composite z-score was -0.5. The same measure for `COc1cc2c(cc1O)C(C1CC1)N(Cc1cc3c(cc1Br)OCO3)CC2` (stereo not given): 0.423; for `C=CCNC(=O)[C@H]1[C@@H]2C(=O)O[C@@H](c3ccccc3)[C@@H](c3ccccc3)N2[C@@H](c2ccccc2OCCO)[C@]12C(=O)Nc1ccc(C#CC3=CCCCC3)cc12`: -0.382; for `O=C1C2C=CC(C(O)c3ccc(F)cc3)N(Nc3ccccc3F)C2C(=O)N1c1ccccc1` (stereo not given): 0.185. The same measure for `COc1cc(OC)c(C(O)C2C=CC3C(=O)NC(=O)C3N2Nc2ccc(Cl)cc2Cl)cc1Br` (stereo not given): 0.379; for `COc1cc2c(cc1O)C=[N+](Cc1cccc(OC(F)(F)F)c1)CC2`: -0.193; for `COc1ccc([Si](C)(C)[C@H]2[C@H](CC(=O)N3Cc4ccccc4C[C@H]3CO)O[C@@]3(C(=O)N(Cc4ccc(N5CCC5=O)cc4)c4ccccc43)[C@@H]2C)cc1`: 0.061. The value for `Cc1ccc(S[C@]2(C(=O)NCCN3CCOCC3)CC(=O)N(Cc3ccccc3)[C@@H]2c2ccc(CO)cc2I)cc1` was 1.09. Compound `COCCOC(=O)N1C(=O)[C@@]2(c3cc(C#Cc4ccc(OC)cc4)ccc31)[C@H](C(N)=O)[C@H]1C(=O)O[C@H](c3ccccc3)[C@H](c3ccccc3)N1[C@@H]2c1ccccc1OCCO` yielded a composite z-score of 0.214. The same measure for `[N-]=[N+]=NCc1ccccc1C[C@]1(C(=O)NCC(O)CO)N=C(c2ccc(OCCCO)cc2)O[C@H]1c1ccccc1` (stereo not given in full): 0.881. The same measure for `C#CCN(Cc1ccccc1Br)C(/C=C/c1ccccc1)CO` (stereo not given): 0.389; for `C#CCN(CC=C(C)C)[C@H](CO)c1ccccc1`: -0.418. The value for `COc1ccc([Si](C)(C)[C@H]2[C@H](CCO)O[C@@]3(C(=O)N(Cc4ccc(N5C(=O)COc6ccccc65)cc4)c4ccccc43)[C@@H]2C)cc1` was 0.0421; that for `CO[C@H]1O[C@H](CO)[C@@H](OC(=O)Nc2ccc(Br)cc2)[C@H](OC(=O)c2cc3ccccc3[nH]2)[C@H]1OC(=O)c1cc2ccccc2[nH]1` was -0.31. For the compound `CN1C(=O)C2C=CC(C(O)c3ccccc3)N(Nc3ccccc3)C2C1=O` (stereo not given), the composite z-score came to 0.527.

Regarding `COC(=O)[C@@]1(Cc2ccc(F)cc2)[C@H]2c3cc(C(=O)N4CCCC4)n(Cc4ccc(C)o4)c3C[C@H]2CN1C(=O)c1ccccc1`, the composite z-score worked out at 0.285. The same measure for `CCCCC(=C=CC[C@@H](O)c1ccccc1OCCO)CCO`: -0.347; for `CC(=O)N1Cc2ccccc2C[C@@]2(COC(c3ccc(OCCCO)cc3)=N2)C1=O`: 1.54; for `C[C@]1(C(=O)NC2CC2)c2ccccc2C(=O)N(Cc2cc(C(F)(F)F)cc(C(F)(F)F)c2)[C@H]1c1ccc(CO)cc1`: 0.098. Turning to `CCCC[C@@H]1C[C@H]1[C@@H](NC(=O)c1ccco1)c1ccc(C(=O)OC)cc1`, the composite z-score came to 0.238. In the case of `C[C@@]1([C@@H](NC(=O)c2ccccc2)c2ccc(-c3ccccc3)cc2)C[C@H]1C1CCCCC1`, the composite z-score came out at 0.742.

On to `COCCOC(=O)N1C(=O)[C@@]2(c3cc(C#CC4=CCCCC4)ccc31)[C@H](c1ccc(O)cc1)N1[C@H](c3ccccc3)[C@H](c3ccccc3)OC(=O)[C@H]1[C@@H]2C(N)=O`, for which the composite z-score is -0.456. For `O=C1C2C=CC(C(O)C(c3ccccc3)c3ccccc3)N(n3cnnc3)C2C(=O)N1Cc1ccccc1` (stereo not given), the composite z-score is -0.148. The same measure for `CN(C)CCCC[C@@H]1NC(=O)[C@H]2C[C@@H](C(=O)NCCCCCNC(=O)CS)[C@@H](c3cccc(OCCO)c3)N2C1=O`: -0.23; for `O=C(O)[C@@]1(CCS(=O)(=O)c2ccccc2)COC(c2ccc(OCCCO)cc2)=N1`: 0.803.

`[N-]=[N+]=NCc1ccccc1[C@@H]1OC(c2ccc(OCCCO)cc2)=N[C@]1(Cc1ccccc1N=[N+]=[N-])C(=O)N1CCOCC1`: the composite z-score turned out to be 0.36.

Regarding `CC(C)N1C(=O)[C@@]2(Cc3ccccc31)c1ccccc1C(=O)N(C1CCCCC1)[C@H]2c1ccc(CO)cc1`, the composite z-score was -0.302. `CCOC(=O)[C@H]1C/C=C/C[C@H](C(=O)OCC)C(=O)O[C@H]2[C@@H](OC)O[C@H](CO)[C@@H](OC(=O)Nc3ccc(C#N)cc3)[C@@H]2OC1=O` had a composite z-score of 0.0283.

`COc1ccc(C(O)C2C=CC3C(=O)N(c4ccccc4)C(=O)C3N2Nc2ccccc2F)cc1OCc1ccccc1` (stereo not given) yielded a composite z-score of 0.873. The value for `CN(C)C(=O)[C@]1(Cc2ccccc2CN=[N+]=[N-])N=C(c2ccc(OCCCO)cc2)O[C@@H]1c1ccccc1CN=[N+]=[N-]` was -0.0551.

`O=C1NCC(=O)N2[C@@H]1C[C@@H](C(=O)O)[C@H]2c1cccc(OCCO)c1` came in with a composite z-score of 3.93. The value for `COCCOC(=O)N1C(=O)[C@@]2(c3cc(C#CC4(O)CCCCCC4)ccc31)[C@H](c1ccc(O)cc1)N1[C@H](c3ccccc3)[C@H](c3ccccc3)OC(=O)[C@H]1[C@@H]2C(=O)Nc1nc2ccccc2s1` was 1.87; that for `COCCOC(=O)N1C(=O)[C@@]2(c3cc(C#CCNC(N)=O)ccc31)[C@H](C(=O)NC[C@H](O)c1ccccc1)[C@H]1C(=O)O[C@H](c3ccccc3)[C@H](c3ccccc3)N1[C@@H]2c1ccccc1OCCO` was -0.12. In the case of `O=C(NCc1ccccc1)[C@@]1(CCS(=O)(=O)c2ccccc2)N=C(c2ccc(OCCCO)cc2)O[C@H]1c1ccccc1`, the composite z-score is -0.0744.
